This is one part of a sample in which hits are shown more often than they occur.
14-3-3g Raf – alters human 14-3-3 gamma binding to Raf peptide; P61981; FP, 14-3-3gamma / TMR-pS259-Raf peptide binding; inhibition, % at 40 µM; 160,000 tested, 0.19% active; in the data active = inhibition above about 30%;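 also: 0% = protein plus tracer without compound and 100% = blank with tracer alone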
Target sequence (P61981 whole entry, looked up): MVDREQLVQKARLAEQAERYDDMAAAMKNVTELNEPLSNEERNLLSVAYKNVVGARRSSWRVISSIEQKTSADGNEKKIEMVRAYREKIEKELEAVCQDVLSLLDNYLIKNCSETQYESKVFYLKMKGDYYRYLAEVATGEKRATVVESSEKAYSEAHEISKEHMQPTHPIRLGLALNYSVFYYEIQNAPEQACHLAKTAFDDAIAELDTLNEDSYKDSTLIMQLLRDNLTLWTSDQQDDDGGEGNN
* marks the source's active call; other numbers are inactive results.

SMILES	14-3-3g Raf
CNCCc1c[nH]c2ccccc12	0.2
COc1cc(OC)c(OC)cc1CC1C(=O)N(C)C(=O)N(C)C1=O	65.6*
O=c1c2ccccc2nc(C=Cc2ccc(F)cc2)n1-c1ccccc1Cl	-3.1
CCCN(CCC)c1ccc([N+](=O)[O-])c2nonc12	-28.3
CN1C(=O)C(Cc2c[nH]c3ccccc23)C(=O)N(C)C1=O	81.5*
Nc1c(C(=O)c2ccccc2)cccc1[N+](=O)[O-]	4.9
Cc1[nH]c2ccccc2c1C=Cc1nc2ccc(I)cc2c(=O)n1-c1ccccc1	-328.1
O=[N+]([O-])c1c(NCCO)ccc2nonc12	-18.5
CN1C(=O)C(Cc2cccc3ccccc23)C(=O)N(C)C1=O	5.6
Nc1ccc2nonc2c1[N+](=O)[O-]	31.2*
CC(CNC(N)=O)([N+](=O)[O-])[N+](=O)[O-]	10.7
CCN1CCN(c2ncnc3ccc(C)cc23)CC1	13.1
C=CCN1C(=O)NC(=O)C(Cc2ccc(OC)c(OC)c2)C1=O (stereo unspecified)	-0.1
COc1ccc2[nH]cc(CCNC(C)C)c2c1	2.0
COc1cc(CC2C(=O)N(C)C(=O)N(C)C2=O)ccc1OCc1ccccc1	8.7
